The supplement of paper PMC11732987, “Enantioselective OTUD7B fragment discovery through chemoproteomics screening and high-throughput optimisation” (Communications Chemistry, 2025)

Key:
Assay in all cases: log2 ratio of Biotin-Ahx-Ub-VS probe labelling (fragment/DMSO); higher = less target engagement (more negative = stronger competition), active = hit call of the paper (q ≤ 0.05, log2 ratio ≤ -1)
Settings in all cases: compound concentration: 200 uM; treatment time: 3 h
[1] = biological target: T1, ALG13 (UniProt Q9NP73)
T1 sequence (whole entry): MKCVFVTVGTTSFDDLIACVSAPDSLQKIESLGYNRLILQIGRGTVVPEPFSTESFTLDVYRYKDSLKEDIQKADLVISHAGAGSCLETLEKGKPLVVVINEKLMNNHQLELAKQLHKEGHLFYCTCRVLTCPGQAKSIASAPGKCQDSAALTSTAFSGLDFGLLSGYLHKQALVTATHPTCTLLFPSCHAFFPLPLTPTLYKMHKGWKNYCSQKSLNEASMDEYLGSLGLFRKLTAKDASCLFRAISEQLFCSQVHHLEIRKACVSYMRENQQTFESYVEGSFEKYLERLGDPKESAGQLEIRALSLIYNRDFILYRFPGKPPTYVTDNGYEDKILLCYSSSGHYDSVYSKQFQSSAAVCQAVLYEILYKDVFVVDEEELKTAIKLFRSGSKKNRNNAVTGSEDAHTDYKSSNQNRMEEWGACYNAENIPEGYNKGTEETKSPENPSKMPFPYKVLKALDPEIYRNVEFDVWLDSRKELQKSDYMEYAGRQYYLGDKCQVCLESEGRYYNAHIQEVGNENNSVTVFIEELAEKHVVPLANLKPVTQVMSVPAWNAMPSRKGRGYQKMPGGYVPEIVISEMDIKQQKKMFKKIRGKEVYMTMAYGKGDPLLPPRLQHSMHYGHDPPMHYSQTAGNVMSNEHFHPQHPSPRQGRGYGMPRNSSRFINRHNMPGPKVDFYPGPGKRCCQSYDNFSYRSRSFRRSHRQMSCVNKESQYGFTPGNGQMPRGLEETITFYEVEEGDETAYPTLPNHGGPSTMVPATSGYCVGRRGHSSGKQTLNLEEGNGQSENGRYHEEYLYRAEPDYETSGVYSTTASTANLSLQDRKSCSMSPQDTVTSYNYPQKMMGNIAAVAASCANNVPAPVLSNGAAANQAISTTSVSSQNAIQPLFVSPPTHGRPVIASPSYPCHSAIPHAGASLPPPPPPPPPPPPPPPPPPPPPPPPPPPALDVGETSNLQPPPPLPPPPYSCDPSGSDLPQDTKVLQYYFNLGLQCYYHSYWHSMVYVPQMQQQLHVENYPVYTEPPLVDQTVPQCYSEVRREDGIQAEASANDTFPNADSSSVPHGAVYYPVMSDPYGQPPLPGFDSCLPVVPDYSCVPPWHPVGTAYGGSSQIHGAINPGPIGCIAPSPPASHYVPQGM
Summary of the method: (§1)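 Average log2 ratios of fragment over vehicle were obtained by unpaired t-test from global-median-normalised Spectronaut label-free quantities. Proteins with ≥2 unique peptides were included. HEK293T lysate (495 µg per sample) was treated in triplicate with fragment at 200 µM or vehicle for 3 h, then with Biotin-Ahx-Ub-VS at 0.5 µM final for 1 h, and labelled DUBs were NeutrAvidin-enriched and run by diaPASEF LC-MS/MS.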

[2] = biological target: ATXN3 (UniProt P54252)
Sequence of ATXN3 (P54252 whole entry): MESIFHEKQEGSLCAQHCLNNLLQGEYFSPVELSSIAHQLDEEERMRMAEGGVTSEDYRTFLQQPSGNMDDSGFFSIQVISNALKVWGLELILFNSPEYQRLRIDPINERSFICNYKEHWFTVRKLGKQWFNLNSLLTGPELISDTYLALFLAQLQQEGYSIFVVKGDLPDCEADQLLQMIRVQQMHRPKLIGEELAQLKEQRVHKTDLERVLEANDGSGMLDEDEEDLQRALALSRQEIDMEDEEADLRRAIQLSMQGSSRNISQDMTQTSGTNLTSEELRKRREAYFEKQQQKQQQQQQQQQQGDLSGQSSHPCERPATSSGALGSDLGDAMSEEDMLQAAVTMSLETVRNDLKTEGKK
Summary of the method: as §1

[3] = biological target: T2, BAP1 (UniProt Q92560)
T2 sequence (whole entry): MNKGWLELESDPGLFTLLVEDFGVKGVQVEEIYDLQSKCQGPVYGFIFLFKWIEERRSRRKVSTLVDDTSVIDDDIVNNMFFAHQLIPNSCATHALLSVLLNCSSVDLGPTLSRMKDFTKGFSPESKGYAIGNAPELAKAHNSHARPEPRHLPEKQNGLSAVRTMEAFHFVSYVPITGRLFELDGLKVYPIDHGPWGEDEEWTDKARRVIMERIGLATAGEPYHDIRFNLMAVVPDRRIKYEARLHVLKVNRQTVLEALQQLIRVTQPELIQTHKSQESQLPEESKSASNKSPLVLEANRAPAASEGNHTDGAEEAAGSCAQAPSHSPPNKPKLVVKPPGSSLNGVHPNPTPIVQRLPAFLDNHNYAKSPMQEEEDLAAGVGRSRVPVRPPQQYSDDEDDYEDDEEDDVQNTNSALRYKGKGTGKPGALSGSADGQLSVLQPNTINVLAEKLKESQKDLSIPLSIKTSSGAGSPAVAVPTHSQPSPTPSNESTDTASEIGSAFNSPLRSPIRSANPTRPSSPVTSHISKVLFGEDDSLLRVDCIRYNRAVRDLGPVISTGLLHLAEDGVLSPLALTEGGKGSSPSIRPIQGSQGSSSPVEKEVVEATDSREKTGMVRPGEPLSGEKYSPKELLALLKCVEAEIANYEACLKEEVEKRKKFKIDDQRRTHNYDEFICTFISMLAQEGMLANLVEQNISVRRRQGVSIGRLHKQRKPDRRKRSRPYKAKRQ
Summary of the method: as §1

[4] = biological target: EIF3F (UniProt O00303)
Sequence of EIF3F (O00303 whole entry): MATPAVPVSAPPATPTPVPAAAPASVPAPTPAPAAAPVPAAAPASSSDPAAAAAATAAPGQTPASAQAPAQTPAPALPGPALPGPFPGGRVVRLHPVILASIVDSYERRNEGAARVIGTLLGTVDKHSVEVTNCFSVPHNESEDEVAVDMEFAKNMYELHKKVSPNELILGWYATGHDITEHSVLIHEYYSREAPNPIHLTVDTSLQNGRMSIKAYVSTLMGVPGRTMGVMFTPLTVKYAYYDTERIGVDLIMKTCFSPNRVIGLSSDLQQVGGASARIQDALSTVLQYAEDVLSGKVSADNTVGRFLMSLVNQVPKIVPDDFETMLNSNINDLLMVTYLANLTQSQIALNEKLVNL
Summary of the method: as §1

[5] = biological target: EIF3H (UniProt O15372)
Sequence of EIF3H (O15372 whole entry): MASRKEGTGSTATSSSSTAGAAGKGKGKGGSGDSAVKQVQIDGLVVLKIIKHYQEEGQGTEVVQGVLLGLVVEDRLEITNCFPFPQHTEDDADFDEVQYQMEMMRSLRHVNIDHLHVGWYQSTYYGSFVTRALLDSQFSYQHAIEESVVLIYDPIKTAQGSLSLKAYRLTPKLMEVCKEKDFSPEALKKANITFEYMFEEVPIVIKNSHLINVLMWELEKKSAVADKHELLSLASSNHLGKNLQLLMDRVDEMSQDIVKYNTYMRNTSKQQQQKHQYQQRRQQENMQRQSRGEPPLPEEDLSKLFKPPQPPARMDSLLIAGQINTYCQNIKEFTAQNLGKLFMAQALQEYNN
Summary of the method: as §1

[6] = biological target: T3, FAM105A (UniProt Q9NUU6)
T3 sequence (whole entry): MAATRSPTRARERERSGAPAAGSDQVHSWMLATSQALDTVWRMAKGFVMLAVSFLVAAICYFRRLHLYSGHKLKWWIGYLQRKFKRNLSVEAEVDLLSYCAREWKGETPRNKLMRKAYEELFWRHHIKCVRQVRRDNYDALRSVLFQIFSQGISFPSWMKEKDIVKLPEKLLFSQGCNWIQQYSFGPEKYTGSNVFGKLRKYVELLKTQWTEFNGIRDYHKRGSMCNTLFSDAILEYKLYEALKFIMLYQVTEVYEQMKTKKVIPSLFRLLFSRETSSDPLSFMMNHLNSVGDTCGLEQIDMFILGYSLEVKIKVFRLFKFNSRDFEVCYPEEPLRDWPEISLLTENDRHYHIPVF
Summary of the method: as §1

[7] = biological target: OTUB1 (UniProt Q96FW1)
Sequence of OTUB1 (Q96FW1 whole entry): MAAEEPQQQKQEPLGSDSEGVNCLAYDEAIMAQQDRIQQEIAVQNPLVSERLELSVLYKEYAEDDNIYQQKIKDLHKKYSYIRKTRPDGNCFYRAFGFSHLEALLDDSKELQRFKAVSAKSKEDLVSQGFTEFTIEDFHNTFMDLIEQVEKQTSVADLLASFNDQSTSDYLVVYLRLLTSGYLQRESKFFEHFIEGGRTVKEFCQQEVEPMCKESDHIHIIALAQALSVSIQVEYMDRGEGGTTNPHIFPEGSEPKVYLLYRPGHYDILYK
Summary of the method: as §1

[8] = biological target: T4, OTUD4 (UniProt Q01804)
T4 sequence (whole entry): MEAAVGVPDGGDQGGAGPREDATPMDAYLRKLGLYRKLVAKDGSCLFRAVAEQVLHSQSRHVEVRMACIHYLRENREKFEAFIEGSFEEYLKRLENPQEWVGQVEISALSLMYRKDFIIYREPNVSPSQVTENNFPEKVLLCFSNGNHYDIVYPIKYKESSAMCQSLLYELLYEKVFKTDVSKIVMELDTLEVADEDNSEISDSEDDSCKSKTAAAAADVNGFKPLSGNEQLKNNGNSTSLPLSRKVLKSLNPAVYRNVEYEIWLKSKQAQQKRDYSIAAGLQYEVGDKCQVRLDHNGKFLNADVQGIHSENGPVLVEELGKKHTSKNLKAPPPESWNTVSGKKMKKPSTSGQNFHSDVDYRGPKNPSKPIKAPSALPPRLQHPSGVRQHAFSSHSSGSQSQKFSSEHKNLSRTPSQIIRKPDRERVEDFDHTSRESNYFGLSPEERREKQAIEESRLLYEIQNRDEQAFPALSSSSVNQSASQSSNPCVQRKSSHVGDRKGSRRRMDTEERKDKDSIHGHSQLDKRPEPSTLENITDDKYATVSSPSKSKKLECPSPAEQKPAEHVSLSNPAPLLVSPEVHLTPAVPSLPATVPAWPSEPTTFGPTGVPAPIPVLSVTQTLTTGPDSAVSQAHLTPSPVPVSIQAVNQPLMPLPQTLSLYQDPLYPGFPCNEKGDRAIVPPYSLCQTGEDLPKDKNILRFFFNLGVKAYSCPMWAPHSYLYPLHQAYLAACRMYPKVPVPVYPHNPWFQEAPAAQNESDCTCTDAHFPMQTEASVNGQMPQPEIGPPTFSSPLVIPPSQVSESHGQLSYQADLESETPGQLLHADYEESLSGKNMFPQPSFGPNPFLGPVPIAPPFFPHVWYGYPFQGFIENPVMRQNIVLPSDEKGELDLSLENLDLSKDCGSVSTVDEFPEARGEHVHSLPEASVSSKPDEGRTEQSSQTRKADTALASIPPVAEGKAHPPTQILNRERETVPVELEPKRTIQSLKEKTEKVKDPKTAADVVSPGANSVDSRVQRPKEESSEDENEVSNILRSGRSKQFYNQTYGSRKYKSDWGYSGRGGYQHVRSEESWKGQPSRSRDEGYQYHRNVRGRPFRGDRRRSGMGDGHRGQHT
Summary of the method: as §1

[9] = biological target: T5, OTUD5 (UniProt Q96G74)
T5 sequence (whole entry): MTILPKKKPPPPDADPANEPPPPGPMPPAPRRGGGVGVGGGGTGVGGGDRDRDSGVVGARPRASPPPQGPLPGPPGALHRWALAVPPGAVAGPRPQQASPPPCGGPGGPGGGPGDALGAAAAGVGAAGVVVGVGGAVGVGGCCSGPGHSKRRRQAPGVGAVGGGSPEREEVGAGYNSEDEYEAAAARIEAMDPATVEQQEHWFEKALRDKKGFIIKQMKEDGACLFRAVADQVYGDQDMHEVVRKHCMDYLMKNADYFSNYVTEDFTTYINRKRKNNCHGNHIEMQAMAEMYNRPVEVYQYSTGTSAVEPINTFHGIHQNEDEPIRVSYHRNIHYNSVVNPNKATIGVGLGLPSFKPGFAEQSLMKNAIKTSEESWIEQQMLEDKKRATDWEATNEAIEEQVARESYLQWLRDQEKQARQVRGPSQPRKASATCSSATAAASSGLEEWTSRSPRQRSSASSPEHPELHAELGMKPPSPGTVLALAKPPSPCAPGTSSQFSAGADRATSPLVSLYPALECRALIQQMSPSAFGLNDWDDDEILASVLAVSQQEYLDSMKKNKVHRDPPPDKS
Summary of the method: as §1

Measured: log2 ratio of Biotin-Ahx-Ub-VS probe labelling

CC1CN(c2ccc(NC(=O)CCl)cc2)CC(C)O1 (centres undefined)
active: [3] -2.48
inactive: [1] -0.442 | [2] -0.412 | [4] -0.0748 | [5] 0.0832 | [6] 0.115 | [7] 0.133 | [8] -0.357 | [9] -0.371
